Results: PubChem BioAssay
Where “and” joins values, the source holds several entries; their conditions need not be identical. Identical values can stand only once. Calls of active or inactive are those of the source.

What was measured:
[1] = molecular target: Albumin (Bos taurus) (UniProt P02769); experiment: bovine serum albumin binders on microarray, profiling panel, artefact control for SMM control protein annotation, biochemical, small-molecule microarray, Alexa647 label, 635/667 nm fluorescence (AID 1118); conditions: BSA-A647 binding, fluorescence 635 nm, higher = more signal;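 note: score merges 667 nm emission intensity and signal-to-noise per printed compound spot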
Chain of Albumin (Bos taurus) (P02769 whole entry, looked up): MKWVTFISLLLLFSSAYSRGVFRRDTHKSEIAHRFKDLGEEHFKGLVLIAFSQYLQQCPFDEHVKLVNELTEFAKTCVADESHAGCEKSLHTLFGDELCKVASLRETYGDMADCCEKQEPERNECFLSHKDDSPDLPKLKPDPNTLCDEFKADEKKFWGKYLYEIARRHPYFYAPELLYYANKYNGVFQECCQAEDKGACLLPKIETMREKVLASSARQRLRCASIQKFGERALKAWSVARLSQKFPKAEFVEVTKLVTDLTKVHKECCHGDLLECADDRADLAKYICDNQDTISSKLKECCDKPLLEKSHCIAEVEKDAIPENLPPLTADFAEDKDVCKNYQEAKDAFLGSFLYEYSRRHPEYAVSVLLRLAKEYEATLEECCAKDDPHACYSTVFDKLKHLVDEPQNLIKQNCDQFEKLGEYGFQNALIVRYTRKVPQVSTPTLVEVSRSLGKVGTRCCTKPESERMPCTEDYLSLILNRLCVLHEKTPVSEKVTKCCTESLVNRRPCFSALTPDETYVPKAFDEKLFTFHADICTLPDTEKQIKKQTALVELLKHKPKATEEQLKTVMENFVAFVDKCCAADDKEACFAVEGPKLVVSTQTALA

[2] = small-molecule microarray binders of probe aXIP, primary screen, biochemical, NeuroSMM set, 635/667 nm fluorescence (AID 1119); conditions: higher = more signal, called active from +8 up or from −8 down;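 note: probe is the protein aXip251-270 applied at 1 µg/mL to compound-printed slides; binding of probe to printed compounds measured as 667 nm fluorescence plus signal to noise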
[3] = small-molecule binders of probe aNOTCH3, primary screen, biochemical, small-molecule microarray, 635/667 nm fluorescence (AID 1120); conditions: higher = more signal;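 note: probe is a biotin-tagged antibody raised against NOTCH3 rather than NOTCH3 protein; score merges spot fluorescence near 667 nm with spot signal to noise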
[4] = small-molecule binders of probe aNOTCH2, primary screen, biochemical, small-molecule microarray, 635/667 nm fluorescence (AID 1121); conditions: higher = more signal;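 note: score merges feature fluorescence read at 667 nm with its signal to noise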
[5] = molecular target: Carbonic anhydrase 2 (Homo sapiens) (UniProt P00918); experiment: CAII small-molecule binders, profiling panel, biochemical, small-molecule microarray, Alexa647-labelled CAII (AID 1122); conditions: CAII-A647 binding fluorescence, higher = more signal
[6] = COS7 lysate on small-molecule microarray, probe aHis, 635 nm (AID 1123); conditions: COS7 cell lysate, fluorescence, higher = more signal;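 note: z-score combines 667nm fluorescence intensity with signal-to-noise per printed compound spot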
[7] = compound binding in COS7 lysate, probe aLAP1, primary screen, cell lysate, small-molecule microarray (AID 1124); conditions: probe aLAP1, fluorescence, higher = more signal;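 note: lysate comes from COS7 cells expressing LAP1 and is applied at 0.3 µg/mL; score merges spot fluorescence near 667 nm with signal-to-noise over triplicate slides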
[8] = system: Sam68 (KHDRBS1); experiment: Sam68 small-molecule binders, primary screen, biochemical, small-molecule microarray, 635 nm fluorescence (AID 1125); conditions: small-molecule microarray binding, higher = more signal;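 note: score merges 667 nm channel intensity with signal to noise over triplicate slides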
[9] = system: Chordin-like protein 2 (CHRDL2); experiment: CHRDL2 small-molecule binders, primary screen, biochemical, small-molecule microarray, 635 nm fluorescence (AID 1126); conditions: small-molecule microarray binding, fluorescence 635 nm; higher = more signal;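 note: printed compound slides probed with Chrdl2 protein at 4 µg/mL for 1 h at 4 C; score merges 667 nm emission intensity with signal to noise over three replicate slides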
[10] = molecular target: Concanavalin-A (Canavalia ensiformis) (UniProt P02866); experiment: ConA small-molecule binders, primary screen, artefact control for SMM control protein annotation, biochemical, small-molecule microarray, Alexa647 label, 635 nm (AID 1127); conditions: ConA-A647 binding fluorescence, higher = more signal;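 note: z combines 667 nm emission intensity with signal-to-noise across three replicate slides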
Chain of Concanavalin-A (Canavalia ensiformis) (P02866 whole entry, looked up): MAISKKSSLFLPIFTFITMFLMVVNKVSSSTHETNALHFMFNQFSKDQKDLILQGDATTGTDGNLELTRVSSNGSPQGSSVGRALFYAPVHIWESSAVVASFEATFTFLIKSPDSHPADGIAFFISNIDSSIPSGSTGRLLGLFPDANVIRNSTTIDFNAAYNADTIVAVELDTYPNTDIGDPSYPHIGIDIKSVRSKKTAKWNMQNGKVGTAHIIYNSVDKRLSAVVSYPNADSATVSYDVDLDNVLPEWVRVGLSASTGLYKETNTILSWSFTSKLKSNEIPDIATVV

| SMILES | composite z-score [1] | composite Z-score [2] | composite z-score [3] | composite z-score [4] | composite z-score [5] | composite z-score [6] | composite z-score [7] | composite z-score [8] | composite z-score [9] | composite z-score [10] |
| --- | --- | --- | --- | --- | --- | --- | --- | --- | --- | --- |
| COc1ccc(O[C@H]2C=C[C@@H](c3ccccc3)O[C@@H]2COC(=O)CCC(C)=NO[C@H](C)c2cn([C@H](CO)Cc3ccccc3)nn2)cc1 | 0.683 and 0.0567 | 0.0335 (inactive) and 0.232 (inactive) | 0.0886 and -0.295 | -0.318 and -0.0611 | -0.11 and -0.114 | 0.167 and -0.0458 | -0.226 and -0.0278 | 0.492 and -0.005 | 0.0011 and 0.593 | -0.0163 and -0.0252 |
| CC(CO)N1C(=O)[C@@H]2C3C(=O)OCCC=C[C@H]3OC23C=CCN(c2ccc(Cl)cc2)C(=O)[C@@H]13 (stereo not given in full) | -0.999 and 0.734 | -0.33 (inactive) and 0.551 (inactive) | -0.33 and 0.0749 | -0.0995 and 0.0031 | 0.889 and 0.596 | -0.31 and 0.287 | -0.102 and -0.304 | -0.805 and 0.2 | -1.51 and -0.496 | -0.935 and 0.094 |
| CCOC(=O)[C@H](Cc1ccccc1)NC(=O)CCC1CC(OC(=O)NCc2cccc3ccccc23)CC2(CCCC(COC(=O)NCCCN3CCCC3=O)O2)O1 (stereo not given in full) | -0.395 | -0.365 (inactive) | 0.0203 | -0.101 | 0.165 | 1.14 | -0.223 | 1.12 | 0.5 | 1.08 |
| C=CCN(CCCC)C(=O)C1N(CCOCCO)C(=O)C2C(C(=O)O)C3C=CC21O3 (stereo not given) | -0.994 and -2.32 | 0.0673 (inactive) and 0.289 (inactive) | -0.372 and -0.457 | -0.211 and -0.185 | 1.01 and 0.811 | 0.806 and -0.742 | 0.675 and 0.0426 | -1.11 and -1.43 | -1.67 and -1.1 | -0.268 and -1.9 |
| CC(CO)N1C(=O)[C@@H]2C3C(=O)OCCC=C[C@H]3OC23C=CCN(c2ccc4ccccc4c2)C(=O)[C@@H]13 (stereo not given in full) | -0.452 and 0.947 | -0.862 (inactive) and 0.322 (inactive) | -0.1 and -0.498 | -0.14 and -0.299 | 0.838 and 0.84 | 0.506 and 0.368 | 0.697 and 0.476 | 0.31 and -0.264 | -0.937 and -1.09 | 0.0026 and -0.279 |
| C=C[C@@H](OC)[C@H](O)c1ccc(O)c(F)c1 | -0.131 and 0.529 | 1.31 (inactive) and -0.643 (inactive) | -0.502 and -0.544 | -0.266 and -0.254 | 0.881 and -0.182 | -0.385 and -0.626 | 1.24 and -1.16 | -0.697 and -1.48 | -0.952 and -0.984 | -0.904 and -1.04 |
| O=C1NC(=O)C2C1C=CC(C(O)c1ccc([N+](=O)[O-])cc1)N2Nc1ccc(Cl)cc1Cl (stereo not given) | 0.933 and 0.732 | -0.35 (inactive) and -0.195 (inactive) | 0.0597 and 0.133 | 0.0454 and 0.153 | 0.483 and 0.751 | 2.95 and 2.03 | 0.673 and 1.28 | 0.415 and 0.584 | -0.532 and -0.0926 | 0.738 and 0.461 |
